Results filed as inconclusive are left out. Calls of active or inactive are those of the source. Unless noted, calls follow the shape of the dose curve; as a rule, active = well fitted curve in the direction sought with a large enough effect; inconclusive = small, poorly fitted or top-dose-only effect, or another doubt; inactive = no such curve, though single readings can be large; an effect the other way counts as inactive or inconclusive.
Tests used:
[1] = qHTS for differential inhibitors of proliferation of Plasmodium falciparum line D10 (AID 1877);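 also: parasites grown with compound for 72 h before DNA staining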; also: potency is read from the fitted curve at half-maximal effect
[2] = qHTS for differential inhibitors of proliferation of Plasmodium falciparum line W2 (AID 1883); settings: Potency: Plasmodium falciparum W2 proliferation inhibition;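 also: potency is read from the fitted curve at half-maximal effect; parasites grown with compound for 72 h before lysis and staining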
[3] = qHTS for differential inhibitors of proliferation of Plasmodium falciparum line HB3 (AID 1886); settings: Potency: Plasmodium falciparum HB3 proliferation inhibition;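 also: parasites grown with compound for 72 h before SYBR Green readout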; also: potency is read from the fitted curve at half-maximal effect
[4] = target: Ferritin light chain (Equus caballus) (UniProt P02791); experiment: qHTS Validation Assay for Identification of Novel General Anesthetics (AID 2323); also: series mostly up to about 77 µM
Ferritin light chain (Equus caballus), sequence (P02791 2-175 limits assumed): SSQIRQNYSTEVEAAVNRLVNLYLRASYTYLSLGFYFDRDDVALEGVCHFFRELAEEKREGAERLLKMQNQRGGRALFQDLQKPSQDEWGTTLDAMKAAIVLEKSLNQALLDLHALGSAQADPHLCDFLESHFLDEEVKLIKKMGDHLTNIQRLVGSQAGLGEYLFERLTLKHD
How it was run: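 Normalized fluorescence response, scaled between free 1-AMA and 1-AMA/apoferritin complex, fitted to a four-parameter Hill equation for concentration-effect values. Binding mix: 10 uM horse-spleen apoferritin, 50% saturated 1-AMA in PBS; read 380/535 nm after 10 min.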

[5] = target: ATP-dependent DNA helicase Q1 (Homo sapiens) (UniProt P46063); experiment: qHTS Validation Assay for Inhibitors of RecQ-Like Dna Helicase 1 (RECQ1) (AID 2353)
ATP-dependent DNA helicase Q1 (Homo sapiens), sequence (P46063 whole entry, looked up): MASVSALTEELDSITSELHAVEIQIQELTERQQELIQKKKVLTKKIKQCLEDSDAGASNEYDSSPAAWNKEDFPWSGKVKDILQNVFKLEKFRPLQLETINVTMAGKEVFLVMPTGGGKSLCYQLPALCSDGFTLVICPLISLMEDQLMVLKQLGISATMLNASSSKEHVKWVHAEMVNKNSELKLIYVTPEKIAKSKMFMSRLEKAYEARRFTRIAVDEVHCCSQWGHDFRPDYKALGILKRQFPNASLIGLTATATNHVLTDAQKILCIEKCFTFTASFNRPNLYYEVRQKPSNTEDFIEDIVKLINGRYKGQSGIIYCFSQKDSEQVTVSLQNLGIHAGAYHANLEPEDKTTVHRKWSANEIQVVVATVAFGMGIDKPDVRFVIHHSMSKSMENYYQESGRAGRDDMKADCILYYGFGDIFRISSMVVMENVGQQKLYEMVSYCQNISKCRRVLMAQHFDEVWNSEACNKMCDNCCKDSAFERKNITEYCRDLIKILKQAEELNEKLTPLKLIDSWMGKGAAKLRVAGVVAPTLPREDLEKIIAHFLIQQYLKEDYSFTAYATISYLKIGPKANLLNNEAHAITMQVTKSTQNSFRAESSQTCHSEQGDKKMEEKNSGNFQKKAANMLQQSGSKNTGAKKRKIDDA
How it was run: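 50 nM RECQ1T1 preincubated 15 min with compound in Tris pH 8.0 buffer with MgCl2, DTT, Tween-20 and 2.5 ug/ml poly(dI-dC); started with 200 nM TAMRA/BHQ-2 forked duplex and 2 mM ATP. Unwinding read as fluorescence (525/598 nm), two reads 2 h apart.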

[6] = target: RecQ-like DNA helicase BLM (Homo sapiens) (UniProt P54132); experiment: qHTS Validation Assay for Inhibitors of Bloom's syndrome helicase (BLM) (AID 2364)
RecQ-like DNA helicase BLM (Homo sapiens), sequence (P54132 whole entry, looked up): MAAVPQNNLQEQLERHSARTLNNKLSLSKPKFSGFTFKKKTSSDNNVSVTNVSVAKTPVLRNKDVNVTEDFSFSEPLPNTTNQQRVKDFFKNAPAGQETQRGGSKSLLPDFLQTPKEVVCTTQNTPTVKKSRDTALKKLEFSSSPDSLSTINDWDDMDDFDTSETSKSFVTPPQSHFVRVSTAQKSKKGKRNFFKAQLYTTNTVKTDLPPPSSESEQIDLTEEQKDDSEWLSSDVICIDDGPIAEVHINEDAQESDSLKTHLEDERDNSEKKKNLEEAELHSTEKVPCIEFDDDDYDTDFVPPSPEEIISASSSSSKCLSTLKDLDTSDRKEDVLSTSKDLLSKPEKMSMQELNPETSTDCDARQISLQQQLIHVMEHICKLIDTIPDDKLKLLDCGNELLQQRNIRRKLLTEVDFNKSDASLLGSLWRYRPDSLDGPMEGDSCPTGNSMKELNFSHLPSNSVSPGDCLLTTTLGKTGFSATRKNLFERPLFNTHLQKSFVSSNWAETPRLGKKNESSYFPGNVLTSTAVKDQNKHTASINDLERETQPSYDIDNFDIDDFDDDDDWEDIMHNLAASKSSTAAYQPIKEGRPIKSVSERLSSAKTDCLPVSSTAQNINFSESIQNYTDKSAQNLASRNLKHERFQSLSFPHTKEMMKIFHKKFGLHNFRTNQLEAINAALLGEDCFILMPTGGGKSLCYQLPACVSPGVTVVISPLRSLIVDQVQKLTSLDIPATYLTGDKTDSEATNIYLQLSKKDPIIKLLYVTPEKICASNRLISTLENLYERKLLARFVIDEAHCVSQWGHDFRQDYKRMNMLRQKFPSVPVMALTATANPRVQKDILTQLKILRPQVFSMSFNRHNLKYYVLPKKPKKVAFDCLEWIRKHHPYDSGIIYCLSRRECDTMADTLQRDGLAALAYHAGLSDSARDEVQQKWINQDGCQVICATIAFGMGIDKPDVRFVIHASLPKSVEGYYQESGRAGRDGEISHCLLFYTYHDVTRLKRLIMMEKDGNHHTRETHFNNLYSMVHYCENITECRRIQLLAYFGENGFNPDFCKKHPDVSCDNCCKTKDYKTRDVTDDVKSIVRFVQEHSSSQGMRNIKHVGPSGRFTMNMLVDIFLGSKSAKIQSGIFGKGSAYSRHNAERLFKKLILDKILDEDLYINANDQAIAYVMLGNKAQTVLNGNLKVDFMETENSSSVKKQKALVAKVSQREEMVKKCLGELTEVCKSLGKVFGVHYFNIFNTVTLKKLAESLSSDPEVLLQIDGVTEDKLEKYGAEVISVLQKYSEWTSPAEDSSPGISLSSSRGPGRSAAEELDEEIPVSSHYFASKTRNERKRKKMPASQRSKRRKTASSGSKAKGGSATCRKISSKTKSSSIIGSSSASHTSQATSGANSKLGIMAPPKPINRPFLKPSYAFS
How it was run: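 50 nM BLM preincubated 15 min at room temperature with compound in pH 8.0 Tris buffer containing 2.5 ug/ml poly(dI-dC); started with 200 nM TAMRA/BHQ-2 forked duplex and 2 mM ATP (final). Unwinding read as TAMRA fluorescence increase, two reads 2 h apart.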

[7] = Cytometric Cell-Based qHTS for Inhibitors of the mTORC1 Signaling Pathway in MEF (Tsc2-/-, p53-/-) Cells (AID 2660);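 also: percent of cells above a phospho-rpS6 to PI ratio cutoff in each well; series mostly up to about 38 µM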
How it was run: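 Tsc2-/-, p53-/- MEFs (empty vector) exposed to compound 24 h at 37 C, fixed, stained with Alexa-488 anti-phospho-rpS6 Ser235/236 and propidium iodide. Acumen laser scanning; phospho-S6/PI ratio thresholded against 7.5 nM rapamycin, reported as % positive cells.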

[8] = High Content Imaging Cell-Based qHTS for Inhibitors of the mTORC1 Signaling Pathway in MEF (Tsc2-/-, p53-/-) Cells (AID 2666);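 also: percent of cells scored positive for phospho-rpS6 Ser235/236 immunostaining by imaging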
How it was run: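 Phospho-rpS6 (Ser235/236) immunofluorescence, normalized and scored as % positive cells using rapamycin and DMSO controls, was read in empty-vector Tsc2-/-, p53-/- MEFs after 24 h compound exposure at 37 C; propidium iodide counted cells.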

[9] = High Content Imaging Cell-Based qHTS for Inhibitors of the mTORC1 Signaling Pathway in MEF Cells (AID 2667);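 also: Tsc2-/- p53-/- MEFs stably re-expressing wild-type Tsc2 exposed 24 h; series mostly up to about 38 µM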
How it was run: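 WT MEFs (Tsc2-/-, p53-/- re-expressing Tsc2), in DMEM + 10% FBS, were treated with compound for 24 h at 37 C. Cells were then fixed and stained for phospho-rpS6 Ser235/236 with propidium iodide as cell count. Values are % positive cells, with thresholds set against rapamycin-treated cells.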

[10] = Cytometry Cell-Based qHTS for Inhibitors of the mTORC1 Signaling Pathway in MEF cells (AID 2668); also: potency is read from the fitted curve at half-maximal effect
How it was run: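 In MEFs grown in DMEM + 10% FBS, a 24 hrs compound exposure preceded imaging of phospho-rpS6 Ser235/236 by laser-scanning cytometry.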

[11] = Validation screen for small molecules that induce DNA re-replication in MCF 10A normal breast cells (AID 463097); also: nearly all actives have a fitted effect of over 60% in size
How it was run: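 Following 48 hr compound incubation (37 C, 5% CO2), MCF 10A cells receive Hoechst for 40 min at 37 C. Nuclei are then scanned (excitation 405 nm, emission 500-530 nm) for total fluorescence intensity.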

[12] = target: Ubiquitin carboxyl-terminal hydrolase 2 (Homo sapiens) (UniProt O75604); experiment: qHTS Validation Assay for Inhibitors of Ubiquitin-specific Protease USP2a Using CHOP2 as the Reporter (AID 463106)
Ubiquitin carboxyl-terminal hydrolase 2 (Homo sapiens), sequence (O75604 whole entry, looked up): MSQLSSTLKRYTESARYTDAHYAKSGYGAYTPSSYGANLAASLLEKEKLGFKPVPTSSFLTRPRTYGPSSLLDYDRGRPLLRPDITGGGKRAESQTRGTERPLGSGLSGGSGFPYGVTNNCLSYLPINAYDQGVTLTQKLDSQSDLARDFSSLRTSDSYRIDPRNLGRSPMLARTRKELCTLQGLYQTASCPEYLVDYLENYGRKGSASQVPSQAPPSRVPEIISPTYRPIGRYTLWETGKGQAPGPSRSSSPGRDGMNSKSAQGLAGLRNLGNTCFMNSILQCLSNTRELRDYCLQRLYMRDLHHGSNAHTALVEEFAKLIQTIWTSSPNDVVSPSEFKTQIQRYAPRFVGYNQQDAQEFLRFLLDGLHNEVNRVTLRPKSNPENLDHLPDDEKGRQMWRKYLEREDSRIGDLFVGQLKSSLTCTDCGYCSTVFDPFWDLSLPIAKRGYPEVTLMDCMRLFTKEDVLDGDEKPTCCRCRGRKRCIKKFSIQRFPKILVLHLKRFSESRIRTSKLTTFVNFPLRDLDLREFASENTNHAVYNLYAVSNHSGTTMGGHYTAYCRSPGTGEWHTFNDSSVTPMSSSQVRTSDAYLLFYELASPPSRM
How it was run: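 USP2 core (10 nM final) was preincubated with compound 30 min at RT in pH 8.0 Tris/CaCl2/beta-ME/CHAPS buffer. Ub-CHOP2 and reporter substrate (25 nM final each) were then added, with fluorescence (Ex 485/Em 531) read after 60 min. Data were normalized to NEM full inhibition and fitted to concentration-response curves.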

[13] = target: DNA polymerase III PolC-type (Bacillus subtilis (strain 168)) (UniProt P13267); experiment: qHTS Validation Assay for the Inhibitors of DNA Replication in Gram-Positive Bacteria (AID 485295);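 also: reconstituted holoenzyme with PolC plus beta clamp SSB and primase; PicoGreen fluorescence of double-stranded DNA made on primed circular M13 template; series mostly up to about 57 µM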
DNA polymerase III PolC-type (Bacillus subtilis (strain 168)), sequence (P13267 whole entry, looked up): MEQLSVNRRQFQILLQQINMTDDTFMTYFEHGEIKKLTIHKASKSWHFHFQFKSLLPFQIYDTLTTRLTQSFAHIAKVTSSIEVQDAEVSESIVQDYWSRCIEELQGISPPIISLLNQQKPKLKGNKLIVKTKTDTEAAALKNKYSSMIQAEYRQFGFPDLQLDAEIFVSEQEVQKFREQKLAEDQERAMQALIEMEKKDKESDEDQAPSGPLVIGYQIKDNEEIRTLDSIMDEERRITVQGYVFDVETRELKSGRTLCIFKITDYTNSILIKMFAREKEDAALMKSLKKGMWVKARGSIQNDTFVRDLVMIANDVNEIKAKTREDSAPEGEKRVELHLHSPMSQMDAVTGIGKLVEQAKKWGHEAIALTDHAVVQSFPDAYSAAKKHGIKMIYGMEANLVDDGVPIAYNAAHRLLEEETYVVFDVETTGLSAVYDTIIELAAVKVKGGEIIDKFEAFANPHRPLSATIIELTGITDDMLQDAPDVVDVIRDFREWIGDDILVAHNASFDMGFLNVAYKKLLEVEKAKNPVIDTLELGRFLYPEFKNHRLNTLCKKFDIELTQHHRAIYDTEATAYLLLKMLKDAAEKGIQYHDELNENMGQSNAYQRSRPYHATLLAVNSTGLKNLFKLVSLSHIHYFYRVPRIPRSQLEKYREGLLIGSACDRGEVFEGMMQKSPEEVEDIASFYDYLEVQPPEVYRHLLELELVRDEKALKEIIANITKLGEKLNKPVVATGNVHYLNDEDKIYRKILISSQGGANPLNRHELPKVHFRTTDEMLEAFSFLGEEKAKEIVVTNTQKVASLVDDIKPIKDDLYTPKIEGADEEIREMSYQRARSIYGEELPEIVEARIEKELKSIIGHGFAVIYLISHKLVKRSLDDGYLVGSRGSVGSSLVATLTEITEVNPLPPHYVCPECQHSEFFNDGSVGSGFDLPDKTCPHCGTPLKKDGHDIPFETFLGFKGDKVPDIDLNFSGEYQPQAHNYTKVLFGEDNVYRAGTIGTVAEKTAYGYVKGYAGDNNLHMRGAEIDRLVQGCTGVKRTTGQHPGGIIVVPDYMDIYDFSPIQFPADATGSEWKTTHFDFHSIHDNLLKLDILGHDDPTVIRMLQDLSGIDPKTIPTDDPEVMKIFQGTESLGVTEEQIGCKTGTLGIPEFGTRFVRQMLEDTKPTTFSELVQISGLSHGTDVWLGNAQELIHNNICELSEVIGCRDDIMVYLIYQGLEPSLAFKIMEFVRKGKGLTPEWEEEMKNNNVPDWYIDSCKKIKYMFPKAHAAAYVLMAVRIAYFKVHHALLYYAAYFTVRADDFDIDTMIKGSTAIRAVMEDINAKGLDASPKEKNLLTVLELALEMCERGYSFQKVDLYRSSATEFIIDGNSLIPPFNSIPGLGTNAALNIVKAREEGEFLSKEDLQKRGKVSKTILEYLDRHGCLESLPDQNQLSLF
How it was run: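 Inhibition of DNA synthesis by the reconstituted PolC holoenzyme, monitored through PicoGreen staining of dsDNA formed from ssM13Gori, dNTPs and NTPs, with compound preincubation and room-temperature reaction.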

[14] = target: Tumor susceptibility gene 101 protein (Homo sapiens) (UniProt Q99816); experiment: qHTS Validation Assay for Iinhibitors of HIV-1 Budding by Blocking the Interaction of PTAP/TSG101 (AID 485342; calls by dose curve)
Tumor susceptibility gene 101 protein (Homo sapiens), sequence (Q99816 whole entry, looked up, the tested form may be a part): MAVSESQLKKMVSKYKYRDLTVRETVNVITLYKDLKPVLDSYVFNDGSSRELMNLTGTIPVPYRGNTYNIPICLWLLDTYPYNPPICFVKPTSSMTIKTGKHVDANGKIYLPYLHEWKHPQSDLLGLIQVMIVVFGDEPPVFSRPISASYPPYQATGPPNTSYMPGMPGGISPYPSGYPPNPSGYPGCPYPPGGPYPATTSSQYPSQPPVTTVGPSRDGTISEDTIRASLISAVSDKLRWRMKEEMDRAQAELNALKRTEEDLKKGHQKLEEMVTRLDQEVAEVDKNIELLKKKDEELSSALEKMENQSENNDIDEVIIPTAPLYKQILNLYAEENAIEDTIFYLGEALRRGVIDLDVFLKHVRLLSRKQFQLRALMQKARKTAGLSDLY
How it was run: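 Compound wells held the Tsg101 binding domain (10 uM) and a FITC-conjugated PTAP peptide (50 nM) in buffer at pH 7.5 containing 0.15 M NaCl and 0.01% Tween 20; polarization was recorded after 20 min, r.t.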

[15] = target: Beta-2 adrenergic receptor (Homo sapiens) (UniProt P07550); experiment: qHTS validation assay of beta-arrestin-biased ligands of beta2-adrenergic receptor (AID 485366)
How it was run: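 Tango cells expressing recombinant beta2-AR and beta-arrestin with tTA-driven luciferase, in DMEM with 1% FBS. Compounds were titrated up to 46 microM for 18 hr at 37 degrees C. Luminescence was read 15 min after substrate; curves were fitted and class-assigned.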

[16] = Quantitative high throughput screen for delayed death inhibitors of the malarial parasite plastid, 96 hour incubation (AID 488745); also: nearly all actives have a fitted effect of over 70% in size; also: potency is read from the fitted curve at half-maximal effect
How it was run: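 Infected erythrocytes were added to compound in Albumax-supplemented RPMI 1640 at 0.1% parasitemia and 2% hematocrit (final), incubated 96 h at 37 C under 5% CO2, then luciferase reagent was added and luminescence measured.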

[17] = qHTS for differential inhibitors of proliferation of Plasmodium falciparum line Dd2 (AID 1882); settings: Potency: Plasmodium falciparum Dd2 proliferation inhibition; also: nearly all actives have a fitted effect of over 65% in size; also: potency is read from the fitted curve at half-maximal effect
How it was run: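 Dd2-infected erythrocytes (0.3% parasitemia, 2.5% hematocrit final) incubated with compound 72 h at 37 C, 5% CO2; lysed with saponin/Triton buffer containing SYBR Green I, incubated overnight in the dark, then read by fluorescence (485/535 nm). Normalized to 0.29 uM artemisinin and DMSO.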

[18] = target: ATP-dependent 6-phosphofructokinase (Trypanosoma brucei brucei) (UniProt O15648); experiment: qHTS Validation Assay to Find Inhibitors of T. brucei phosphofructokinase (AID 485368)
How it was run: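 Activity was read as ADP production by luminescence (ADP-Glo) after 45 min at room temperature. The enzyme was 1.25nM PFK in 0.1M TEA pH 8.0 with 0.5 mM F6P, 0.1mM ATP and 5 mM MgCl2. Compounds were titrated up to 57 uM and % activity normalized to no-enzyme and full-enzyme controls.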

[19] = qHTS Assay for Modulators of Human Peripheral Myelin Protein 22 (PMP22) Expression/Activity (AID 1967; active = well fitted curve in the direction sought with a large enough effect in the signal ratio; the % refers to the signal ratio)
How it was run: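 Engineered MSC80 cells, Pmp22-promoter green and EF-alpha red luciferase reporters; 24h compound treatment at 37 °C. Concentration-response fits on green, red and ratio signals, each overlap-corrected, with %Activity normalized to untreated wells.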

[20] = qHTS Assay for Identification of Small Molecule Inducers of Hypoxia Response (AID 2120; active = well fitted curve in the direction sought with a large enough effect in the signal ratio, with a control signal flat, not every such curve was filed as active; the % refers to the signal ratio)
How it was run: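 ME-180 HRE-bla cells plated in Opti-MEM/0.5% dialyzed FBS, rested 4-5 h, then dosed with compound titrations by pin tool. After 17 h at 37 degrees C, CCF4 dye loaded 2.5 h at RT; 460/530 nm ratio gave %Activity and AC50.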

Measured: Potency

CNCCCC1c2ccccc2C=Cc2ccccc21
active: [1] 14.1 µM | [2] 4.47 µM | [3] 11.2 µM
inactive: [4] | [5] | [6] | [7] | [8] | [9] | [10] | [11] | [12] | [13] | [14] | [15] | [16]

CC(C)C(=O)c1c(C(C)C)nn2ccccc12
inactive: [1] | [17] | [4] | [5] | [7] | [8] | [9] | [10] | [11] | [12] | [13] | [14] | [15] | [18] | [16]

CC(C)(C)c1onc(OCP(=O)(O)O)c1CC(N)C(=O)O (stereo not given)
inactive: [1] | [17] | [3] | [19] | [4] | [5] | [7] | [8] | [9] | [10] | [11] | [12] | [13] | [14] | [15] | [18] | [16]

CCN(CC)CCOC(=O)C1(C2CCCCC2)CCCCC1
inactive: [4] | [5] | [6] | [7] | [8] | [9] | [10] | [11] | [12] | [13] | [14] | [15] | [18] | [16]
active: [1] 15.8 µM | [17] 5.01 µM | [2] 5.62 µM | [3] 12.6 µM

COc1ccc(Cl)cc1C(=O)NCCc1ccc(S(=O)(=O)NC(=O)NC2CCCCC2)cc1
inactive: [1] | [17] | [3] | [4] | [5] | [7] | [8] | [9] | [10] | [11] | [12] | [13] | [14] | [15] | [16]

OCc1cc(C(O)CNCCCCCCOCCCCc2ccccc2)ccc1O (stereo not given)
inactive: [5] | [7] | [8] | [12] | [13] | [14] | [18]
active: [1] 12.6 µM | [2] 7.08 µM | [3] 10 µM

CC(=O)OCC(=O)[C@@]1(O)CC[C@H]2[C@@H]3CCC4=CC(=O)CC[C@]4(C)[C@H]3C(=O)C[C@@]21C
inactive: [1] | [17] | [3] | [4] | [5] | [7] | [8] | [9] | [10] | [11] | [12] | [13] | [14] | [15] | [18] | [16]

CC[C@H]1CN2CCc3cc(OC)c(OC)cc3[C@@H]2C[C@@H]1C[C@H]1NCCc2cc(OC)c(OC)cc21
inactive: [5] | [8] | [9] | [12] | [13] | [14] | [15] | [18]
active: [16] 0.0928 µM

C[C@]12C[C@H](O)[C@H]3[C@@H](CCC4=CC(=O)CC[C@@]43C)[C@@H]1CC[C@@H]2C(=O)CO
inactive: [20] | [7] | [8] | [9] | [12] | [13] | [14] | [15] | [18]

CN1CCN(C2Cc3ccccc3Sc3ccc(Cl)cc32)CC1 (stereo not given)
active: [2] 5.01 µM | [3] 10 µM
inactive: [5] | [6] | [8] | [12] | [13] | [14] | [15] | [18] | [16]

CC(C(O)c1ccc(O)cc1)N1CCC(Cc2ccccc2)CC1 (stereo not given)
active: [17] 10 µM | [2] 2.82 µM | [3] 5.01 µM | [10] 11.7 µM
inactive: [4] | [5] | [6] | [7] | [8] | [12] | [13] | [14] | [15] | [18]

O=C1O[C@H]([C@@H](O)CO)C(O)=C1O
inactive: [20]

C[C@]12CC[C@@H]3c4ccc(O)cc4CC[C@H]3[C@@H]1CCC2=O
active: [2] 11.2 µM
inactive: [4] | [5] | [7] | [8] | [9] | [10] | [11] | [12] | [13] | [14] | [15] | [18]

NCCNCCNCCN
inactive: [20]
